ChEMBL document CHEMBL3433997, “St. Jude Leishmania screening dataset” (2016)

How the values were obtained:
Assay type in all cases: functional
[1] = target: Solute carrier family 2, facilitated glucose transporter member 1 (Homo sapiens) (UniProt P11166); assay: ST_JUDE_LEISH: Cytotoxicity at 2uM final concentration against transgenic Leishmania Mexicana promastigotes LmGLUT1 that are glucose transport deficient and complemented with the human glucose transporter GLUT1. Activity is measured by DNA content using SYBR green in vitro
[2] = target: Hexose transporter 1 (Plasmodium falciparum) (UniProt O97467); assay: ST_JUDE_LEISH: Cytotoxicity at 2uM final concentration against transgenic Leishmania Mexicana promastigotes LmPfHT that are glucose transport deficient and complemented with the Plasmodium falciparum hexose transporter. Activity is measured by DNA content using SYBR green in vitro
[3] = target: Glucose transporter (Leishmania mexicana) (UniProt O61059); assay: ST_JUDE_LEISH: Cytotoxicity at 2uM final concentration against transgenic Leishmania Mexicana promastigotes LmGT2 that are glucose transport deficient and complemented with the L. Mexicana glucose transporter 2. Activity is measured by DNA content using SYBR green in vitro

Chain of Solute carrier family 2, facilitated glucose transporter member 1 (Homo sapiens) (P11166 whole entry): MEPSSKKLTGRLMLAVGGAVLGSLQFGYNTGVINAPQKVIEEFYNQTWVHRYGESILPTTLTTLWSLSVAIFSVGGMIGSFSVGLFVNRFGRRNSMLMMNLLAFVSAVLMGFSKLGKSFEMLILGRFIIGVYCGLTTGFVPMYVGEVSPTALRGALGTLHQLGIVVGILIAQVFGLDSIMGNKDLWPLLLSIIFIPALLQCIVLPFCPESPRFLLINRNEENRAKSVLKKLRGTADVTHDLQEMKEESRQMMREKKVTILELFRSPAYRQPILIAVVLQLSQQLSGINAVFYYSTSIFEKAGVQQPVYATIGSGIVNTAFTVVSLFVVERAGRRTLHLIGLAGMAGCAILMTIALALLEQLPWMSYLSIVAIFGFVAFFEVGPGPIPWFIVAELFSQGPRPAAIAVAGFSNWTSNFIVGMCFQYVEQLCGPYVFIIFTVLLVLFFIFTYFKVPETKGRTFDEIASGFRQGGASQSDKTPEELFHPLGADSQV

Structure (SMILES) | inhibition [1] | inhibition [2] | inhibition [3]
COc1ccc2nccc([C@@H](O)CN3CCC(NCCNc4cccc(F)c4)CC3)c2c1 | 6.07% | 11.1% | 0.95%
C[C@H](NC(=O)[C@H](CCCCNC(=O)OC(C)(C)C)NC(=O)OC(C)(C)c1ccc(-c2ccccc2)cc1)C(=O)OCc1ccccc1 | 3.8% | 3.27% | 1.84%
CS(=O)(=O)c1ccc(CNCc2ccc(-c3ccc(-c4nc5cc(C(F)(F)F)ccc5[nH]4)s3)cc2)cc1 | 12% | 10.7% | 9.87%
CC(CN1CCN(C)CC1)C(=O)Nc1ccc(-c2ccc(-c3nc4ccccc4[nH]3)s2)cc1 (stereo unspecified) | 5.66% | 5.15% | 3.56%
Cc1ccc2c(c1)c(C1CCN(C(=O)c3ccc([N+](=O)[O-])o3)CC1)cn2C | 8.36% | 9.14% | 4.16%
CCCCCCCN(Cc1ccc(OC(C)(C)C(=O)OCC)cc1)C(=O)Cc1ccc(F)cc1F | 2.17% | 1.8% | 2.23%
O=c1nc2[nH]c3ccccc3n2c(=O)[nH]1 | 3.69% | 2.18% | 3.41%
Cc1ccc(C)c(NC(=O)CC2C(=O)N(c3ccccc3)C(=S)N2Cc2ccco2)c1 (stereo unspecified) | 4.9% | 5.73% | 5.93%
CCCCN(C(=O)c1ccccc1C)c1nnc(-c2ccccc2C)s1 | 2.08% | 1.53% | -0.2%
CN(Cc1cccc(F)c1)C1CCCN(c2cc(NC(=O)c3ccccc3)ccn2)C1 (stereo unspecified) | 4.12% | 4.07% | 3.71%
CCOc1ccc(N2CCN(CCCCNC(=O)c3ccc(NC(=O)c4ccc(Cl)cc4)cc3)CC2)c(OCC)c1 | 1.06% | 1.88% | 2.35%
CN1C(C)(C)CC(NC(=O)c2ccc(-c3cc4cc(Cl)c(Cl)cc4[nH]3)o2)CC1(C)C | 4.77% | 4.2% | 6.1%
